Screening data (PubChem BioAssay)
A selection: hits, their analogues and other compounds. The true share with any hit is near 3.7%.
Anthrax LF inh2: blocks Bacillus anthracis lethal factor protease; inhibition, % at 10 µM; P15917; 0.12% of 360,000 active; multiplex microsphere protease cleavage assay, LF
MazEF act: MazEF (E. coli) toxin RNase activation; FAM/BHQ RNA-DNA oligo cleavage fluorescence, 5 h; 0.32% of 350,000 active; AID 504720; P0AE70; activation, % at 20 µM; in the data active means activation above about 50%
Target sequence (P0AE70 whole entry, looked up): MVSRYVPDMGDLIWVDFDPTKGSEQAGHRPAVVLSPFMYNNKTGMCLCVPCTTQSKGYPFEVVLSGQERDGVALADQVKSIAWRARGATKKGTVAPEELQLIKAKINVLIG
BoNT F protease: inhibitors of Botulinum neurotoxin F light chain protease; inhibition, % at 10 µM; Multiplex microsphere protease cleavage assay, flow cytometry; AID 588497; 0.22% of 360,000 active; in the data active means inhibition above about 35%, passing the limit was not always enough; inconclusive means no clear call, values can overlap the other calls
BoNT A protease: inhibitors of Botulinum neurotoxin A light chain protease | multiplex microsphere protease substrate cleavage, flow cytometry | inhibition, % at 10 µM | 0.17% of 360,000 active | AID 588499
Autofluor counter: compound fluorescence in toxin protease inhibitor counterscreen | 3.1% of 360,000 active | AID 624483 | compound autofluorescence counterscreen, microsphere flow cytometry; hits give high values | fluorescence intensity (concentration not given with the values); in the data active means fluorescence intensity above about 16000; inconclusive means no clear call, values can overlap the other calls
Of the large screens only hits and unclear results are named; the others gave an inactive call. Unless noted, no stated cut-off is given here; in the data, active means inhibition above about 30%; inconclusive means no clear call, values can overlap the other calls; inactive means below that.

Cc1ccc(S(=O)(=O)NCc2nnc(SCC(=O)Nc3cccc(C)c3C)n2C)cc1	Autofluor counter 21005
COc1ccc(CNC(=O)/C=C/c2cc([N+](=O)[O-])ccc2OC(F)F)cc1OC	BoNT A protease inconclusive, Autofluor counter 18771
Cc1cccc(N(CC(=O)Nc2ccccc2F)S(C)(=O)=O)c1	none (no result: Anthrax LF inh2, BoNT F protease, BoNT A protease, Autofluor counter)
CCCOc1ccc(/C=c2\sc3nc(-c4ccco4)nn3c2=O)cc1OCC	MazEF act 218
Cc1nc2ccccc2c(=O)n1-c1cccnc1	BoNT A protease inconclusive, Autofluor counter 21722
COC(=O)CC1NCCNC1=O (centres undefined)	none
COc1ccc(-c2csc(-c3cc4ccccc4oc3=N)n2)cc1	BoNT A protease 39.4
CCCCCCN1CC(=O)N2[C@@H](Cc3c([nH]c4ccccc34)C2(C)C)C1=O	none
CCOC(=O)c1c(C)[nH]c(C(=O)COC(=O)C2CC2)c1C	Anthrax LF inh2 inconclusive, BoNT F protease inconclusive, BoNT A protease inconclusive, Autofluor counter inconclusive
Cc1cccc(OCC(=O)Nc2ccc3nc(C)sc3c2)c1	none
CCOC(=O)c1[nH]nc(C(=O)c2ccc(Br)cc2)c1O	Autofluor counter 18245
O=C(O)CCCN1C(=O)/C(=C\c2ccc(-c3nc4ccccc4s3)o2)SC1=S	BoNT A protease 41
COc1cccc(NS(=O)(=O)c2csc(C(N)=O)c2)c1	none
COc1ccc(-n2cnc3cc(NCc4cccs4)ccc32)cc1	none
COc1ccc(Cl)cc1NC(=O)c1noc(C)c1[N+](=O)[O-]	none
CCCOc1cc(N(CC)CC)ccc1/C=C(/C#N)c1nc2ccc(C)cc2[nH]1	BoNT F protease 45, Autofluor counter 23823
COC(=O)c1c(NS(=O)(=O)c2cccs2)sc2c1CCCC2	Autofluor counter 25083
CCC(=O)N(CC)c1nc(-c2ccc(OC)cc2)cs1	Autofluor counter 23376
N#CC1=C2SCN(Cc3ccco3)CN2C(=O)CC1c1ccc(Cl)cc1 (centres undefined)	Autofluor counter 22500
Cc1cccc(NC(=S)N(C)C2(c3ccccc3Cl)CCCCC2=O)c1 (centres undefined)	Autofluor counter 22871
O=[N+]([O-])c1cc(C(F)(F)F)ccc1N1CCC(O)CC1	none
Cc1ccc(C(=O)NC2CCCc3ccccc32)o1 (centres undefined)	Autofluor counter 22743
CCN1CCCC1CNC(=O)Cn1cc(C)c(=O)[nH]c1=O (centres undefined)	none
COc1cc(C(C[N+](=O)[O-])c2c(C)[nH]c3ccccc23)cc(OC)c1OC (centres undefined)	Autofluor counter 21574
CCOC(=O)C1=C(C)NC2=C(C(=O)CC(C)(C)C2)C1c1ccc(N(C)C)cc1 (centres undefined)	Autofluor counter 24751
Cc1cc(=O)[nH]c2c1c(C)nn2C1CCCC1	Autofluor counter 18691
COc1ccc(Cn2nnnc2C(c2cc3cccc(C)c3[nH]c2=O)N2CCOCC2)cc1 (centres undefined)	none
COCCNC(=O)c1ccccc1NC(=O)CN(c1ccc2c(c1)OCO2)S(C)(=O)=O	none
O=C(CC(CC(=O)c1ccccc1)c1ccccn1)c1ccccc1	none
COCCN(CCOC)C(=O)c1c[nH]c2ccc(S(=O)(=O)N(C)c3ccc(F)cc3)cc2c1=O	Autofluor counter 18595
CCCn1cnc2cc(NCc3ccccn3)ccc21	none
O=C(c1cc2nc(-c3ccccc3)cc(C(F)(F)F)n2n1)N1CCOCC1	Autofluor counter 21930
Cc1ccccc1-c1nc(CN2CCC(C(=O)NCCCN3CCOCC3)CC2)c(C)o1	BoNT A protease inconclusive, Autofluor counter 26327
COc1cc2c(cc1OC)C(O)C(O)(CO)C(C(=O)O)C2c1cc(OC)c(OC)c(OC)c1 (centres undefined)	none
COC(=O)c1sccc1S(=O)(=O)N1CCCC(N(C)CCc2ccccn2)C1 (centres undefined)	none
CCOC(=O)C1C(=O)CC(C)(O)C(C(=O)OCC)C1c1cc(Br)ccc1OC (centres undefined)	Autofluor counter inconclusive
Cc1cc2cc(C)c3nnc(SCc4ccccn4)n3c2cc1C	none
C/C=C/c1cnc2c(c1)C(=O)N([C@H](C)CO)C[C@H](C)[C@@H](CN(C)C(=O)CN1CCOCC1)O2	none
CCOc1ccc(-c2nnn(CC(=O)NCc3ccco3)n2)cc1	BoNT A protease inconclusive, Autofluor counter 19976
COc1ccc(C2=NO[C@@H]3C(=O)N(C4CCCCC4)C(=O)[C@H]23)cc1OC	Autofluor counter 22002
COc1ccc(-c2cn(Cc3ccc(C(N)=O)cc3)c(-c3ccncc3)n2)cc1	none
O=C(CSc1nc2ccc(Cl)cc2[nH]1)c1ccc2c(c1)OCO2	none
Cc1c(Cl)cccc1Nc1nc(N)nc(CSc2ncccn2)n1	Autofluor counter 20532
CC1=CC(C)(C(Cl)(Cl)Cl)C(C)=CC1=NO (centres undefined)	none
O=C(CNS(=O)(=O)c1ccccc1)Nc1ccc(C(F)(F)F)cc1	none
O=C(CCn1c(=O)c2cccn2c2cccnc21)NCc1cccc(Cl)c1	none
O=C(C1CC1)N1CCC(c2nc(-c3ccc(S(=O)(=O)NCC4CCCO4)cc3)no2)CC1 (centres undefined)	Autofluor counter 19413
CCC(C)c1ccccc1N1CC(C(=O)NCCCn2nc(C)cc2C)CC1=O (centres undefined)	Autofluor counter inconclusive
C[C@@H](c1ccccc1)N1C[C@@H](COCc2ccccc2)Oc2cc(N3CCC[C@H]3CO)ccc2S1(=O)=O	none (no result: MazEF act)
CCC(C)(C)n1nnnc1C(C(C)C)N(Cc1cccnc1)Cc1ccco1 (centres undefined)	none
COc1cc(/C=N/N2CCN(c3ccccc3OC)CC2)ccc1O	BoNT A protease inconclusive, Autofluor counter 16130
COc1ccc(-c2cncc3nccn23)cc1OC	none (no result: MazEF act)
C=CCOc1ccc(CC2C(=O)N(C)C(=O)N(C)C2=O)cc1	none
O=C1/C(=C/c2cccc([N+](=O)[O-])c2)CSc2ccc(Cl)cc21	Anthrax LF inh2 30, BoNT F protease inconclusive, BoNT A protease inconclusive
CC(=NNC(=S)N(Cc1ccccn1)Cc1ccccn1)c1cnccn1	Anthrax LF inh2 40, BoNT F protease 45
O=C(N/N=C/c1cccnc1)c1ccc(NC(=O)C(c2ccccc2)c2ccccc2)cc1	MazEF act 61.4
O=C(O)CCCC(=O)Nc1ccccc1SCCS(=O)(=O)c1ccc(Cl)cc1	none
CC(C)(C)N(Cc1ccccc1)C(=O)CSc1nnc(CNc2ccc(F)cc2)o1	Autofluor counter 17024
CCOC(=O)CSc1nnc(CSc2nc(C)cc(C)n2)n1Cc1ccco1	MazEF act 74.0
Cc1c(Cl)cccc1NC(=O)CCC(=O)NNC(=O)c1ccccc1Cl	BoNT A protease inconclusive, Autofluor counter 17035
CSCCC(NC(=O)C1CCC(C)CC1)C(=O)NCCN1CCOCC1 (centres undefined)	Autofluor counter 22383
Cc1nn(CCOc2ccccc2)c(=O)n1-c1cccc(F)c1	Autofluor counter 16398
Cc1ccc(Cl)cc1NC(=O)Nn1cnnc1	none
COC(=O)COc1cccc(NC(=O)c2cccc(C)c2)c1	none
O=C(Nc1ncccn1)c1ccc([N+](=O)[O-])o1	MazEF act 91
CC(C)(CO)NCc1ccccc1OCC(=O)Nc1ccccc1	none
Cc1c(OC(C)C(=O)NCc2cccnc2)ccc2c3c(c(=O)oc12)CCCC3 (centres undefined)	none
Cc1ccccc1-c1cn(-c2ccccc2)c(=S)[nH]1	none
CC(=O)Oc1ccc(/C=c2\sc3ncnn3c2=O)cc1	Autofluor counter 22478
NC(=O)C1(N2CCCCC2)CCN(C(=S)NCCc2ccccc2)CC1	none
